TLR4 MyD88 comp = inhibitors of TLR4-MyD88 association in cells, primary screen, cell-based, HeLa CL3-4, BLA complementation, FRET ratio | hit rate 0.18% among 200,000 | Toll-like receptor 4 (Homo sapiens) + Myeloid differentiation primary response protein … | AID 861, 2007 | HeLa CL3-4 TLR4/MyD88 BLA complementation | inhibition, % at 8.4 µM; in the data active = inhibition above about 25%
NOD2 RIPK2 PPI = NOD2-RIPK2 binding disruptors in cells, primary screen, fluorescence, CHO cells, BLA complementation; CCF4 ratio; inhibition, % at 4.98 µM; hit rate 0.38% among 360,000; AID 624267, 2012; in the data active = inhibition above about 21%
Target sequence (O43353 whole entry, looked up): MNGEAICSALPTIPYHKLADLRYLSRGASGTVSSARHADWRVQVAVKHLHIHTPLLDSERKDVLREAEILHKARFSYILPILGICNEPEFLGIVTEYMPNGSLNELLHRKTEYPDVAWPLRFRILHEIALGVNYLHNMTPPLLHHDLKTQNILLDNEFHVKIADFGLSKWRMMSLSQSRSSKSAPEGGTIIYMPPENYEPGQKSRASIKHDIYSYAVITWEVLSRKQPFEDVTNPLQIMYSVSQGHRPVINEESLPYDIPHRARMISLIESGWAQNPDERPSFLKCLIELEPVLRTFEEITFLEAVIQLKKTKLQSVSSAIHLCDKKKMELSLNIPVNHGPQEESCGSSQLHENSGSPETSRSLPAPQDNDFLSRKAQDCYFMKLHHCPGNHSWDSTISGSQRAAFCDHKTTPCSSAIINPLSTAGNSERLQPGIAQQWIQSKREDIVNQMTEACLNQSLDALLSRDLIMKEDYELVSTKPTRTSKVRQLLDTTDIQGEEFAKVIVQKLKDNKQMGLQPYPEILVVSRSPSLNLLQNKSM
PRMT1 inh = PRMT1 methyltransferase inhibitors, primary screen, biochemical, fluorescence polarization; inhibition, % at 2.79 µM; AID 652257, 2013; recombinant PRMT1, activity-based probe fluorescence polarization; Protein arginine N-methyltransferase 1 (Homo sapiens), Q99873; hit rate 1.3% among 370,000;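 active = inhibition above about 21% made by adding two undisclosed values, limit read from the data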
TLR9-MyD88 inh = inhibitors of TLR9-MyD88 association in cells, primary screen, cell-based, CHO, BLA complementation, fluorescence. hit rate 0.21% among 340,000. CCF4 FRET ratio. inhibition, % at 4.98 µM. AID 504734, 2011. Toll-like receptor 9 (Homo sapiens) + Myeloid differentiation primary response protein …;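 active = inhibition above the mean over all tested compounds plus 3 SD, cut at about 21% in these data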
ABHD5 PLIN5 PPI = ABHD5-PLIN5 interaction inhibitors, primary screen, cell lysate, split luciferase complementation, luminescence; Split G. princeps luciferase complementation, 4 h; hit rate 0.78% among 360,000; inhibition, % at 4 µM; Perilipin-5 (Homo sapiens) + 1-acylglycerol-3-phosphate O-acyltransferase ABHD5 (Homo …;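 active = inhibition above the mean inhibition across every tested compound plus 3 SD, cut at about 22% in these data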
rCAG RNA binder = binders of r(CAG) RNA repeats, primary screen, biochemical, fluorescence. r(CAG) RNA repeat, TO-PRO-1 dye displacement fluorescence. inhibition, % at 3 µM. hit rate 1.3% among 370,000. AID 651821, 2012;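 active = inhibition above the plate cutoff, the mean of all test compounds on that plate plus 3 SD, cut at about 35% in these data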;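 also: higher means more dye released from RNA so lower well fluorescence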
PRMT1 inh conf = PRMT1 methyltransferase inhibitors, confirmation, biochemical, fluorescence polarization, triplicate. shares compounds with PRMT1 inh. recombinant His-PRMT1, activity-based probe fluorescence polarization. inhibition, % at 2.79 µM. hit rate 42% among 3,300;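 active = mean inhibition across replicates above the hit cutoff derived for the earlier primary screen, cut at about 22% in these data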
Of the large screens only hits and unclear results are named; the others gave an inactive call (follow-up assays come after a bar, where shown). Compounds with a hit are over-represented: about 3.3% of the library has one in this group of screens.

CCOC(=O)C1=C(C)N=c2s/c(=C/c3ccccc3)c(=O)n2C1c1ccc(OC)c(OC)c1 (stereo not given)	none
O=CN(/C=C1\Sc2ccccc2C1=O)Cc1ccccc1	PRMT1 inh 56 | PRMT1 inh conf inactive
Cc1ccc(CN(CC2CCCO2)C(=O)CN2C(=O)C(C(C)C)Oc3ccccc32)o1 (stereo not given)	PRMT1 inh 32.2 | PRMT1 inh conf inactive
CC1CCCCN1C(=O)COc1ccccc1F (stereo not given)	none
CC(C)c1ccc(/C=C2\SC(=O)N(CC(=O)NC3C=CS(=O)(=O)C3)C2=O)cc1 (stereo not given)	none (no result: TLR4 MyD88 comp)
O=c1[nH]c2cc3c(cc2cc1CN(Cc1cccs1)Cc1nnnn1Cc1ccco1)OCCO3	PRMT1 inh 58 | PRMT1 inh conf 33
COC(=O)c1ccc(N2C(=O)CC(N(C)CCc3ccc(OC)c(OC)c3)C2=O)cc1 (stereo not given)	none
N#CCc1c(C#N)c(N)nc(Nc2ccccc2)c1C#N	PRMT1 inh 40 (no result: TLR4 MyD88 comp) | PRMT1 inh conf inactive
COc1ccc(N2CC(C(=O)N[C@@H](C)C(=O)NCc3ccccc3OC)CC2=O)cc1 (stereo not given in full)	none (no result: TLR4 MyD88 comp)
Cc1cc(Cl)cc(C)c1OCCOCCNCc1ccccc1	none (no result: TLR4 MyD88 comp)
O=C(O)CC(Sc1n[nH]c(=S)s1)C(=O)O (stereo not given)	PRMT1 inh 27.4 (no result: TLR4 MyD88 comp) | PRMT1 inh conf inactive
CCCC(=O)Nc1nc(C)c(-c2csc(Nc3cc(OC)ccc3OC)n2)s1	none
O=C(O)CCc1ccc(-c2cccs2)n1-c1ccc(C(=O)O)cc1	PRMT1 inh 37 | PRMT1 inh conf inactive
O=C(CSc1nccn(-c2ccc3c(c2)OCCO3)c1=O)Nc1ccccc1	PRMT1 inh 45 (no result: TLR4 MyD88 comp) | PRMT1 inh conf 24
COc1ccc([N+](=O)[O-])cc1NS(=O)(=O)c1ccc(C)cc1	none (no result: TLR4 MyD88 comp)
Cc1cc(NC(=O)CSCC(=O)OCC(=O)c2cccc(Br)c2)no1	PRMT1 inh 27 (no result: TLR4 MyD88 comp) | PRMT1 inh conf inactive
S=C(NC1CC1)SCc1ccco1	PRMT1 inh 48 (no result: TLR4 MyD88 comp) | PRMT1 inh conf inactive
Cc1cc(NC(=O)CSC2=NCCS2)no1	PRMT1 inh 39 | PRMT1 inh conf inactive
COC(=O)CSc1n[nH]c(=S)s1	none
COC(=O)[C@@]1(Sc2ccc(C)cc2)CC(=O)N[C@@H]1c1ccco1	PRMT1 inh 52 (no result: TLR4 MyD88 comp, TLR9-MyD88 inh) | PRMT1 inh conf inactive
CC(OC(=O)/C=C/c1ccccc1)C(=O)Nc1cccc(C#N)c1 (stereo not given)	none (no result: TLR4 MyD88 comp)
O=C(Nc1nc(=O)c2ccccc2s1)c1ccc(Cl)cc1	PRMT1 inh 32 | PRMT1 inh conf inactive
Cc1ccc2cc3c(N)c(C(=O)N4CCOCC4)sc3nc2c1	none
O=C(NNc1nc(-c2ccccc2)cs1)c1ccco1	PRMT1 inh 42 | PRMT1 inh conf inactive
Brc1ccc(-c2nn3c(-c4ccco4)nnc3s2)o1	PRMT1 inh 53 | PRMT1 inh conf inactive
CC(=O)c1ccc(N2CCN(C(=O)c3ccc4c(=O)[nH]c5c(C(=O)NC6CCCC6)sc(=S)n5c4c3)CC2)cc1	none (no result: TLR4 MyD88 comp, NOD2 RIPK2 PPI, TLR9-MyD88 inh, ABHD5 PLIN5 PPI)
CCCc1nnc(NC(=O)CS(=O)(=O)c2ccc(C)cc2)s1	none (no result: TLR4 MyD88 comp)
O=C(Nc1cccc(C(=O)O)c1)/C(=C\c1ccc2c(c1)OCO2)NC(=O)c1ccccc1	none (no result: TLR9-MyD88 inh)
COc1cccc(/C=N/n2c(COc3ccccc3)n[nH]c2=S)c1OC	PRMT1 inh 27 (no result: TLR4 MyD88 comp) | PRMT1 inh conf inactive
CCN(CCn1cccn1)C(=O)C1CCC(=O)N(CCc2cccc(F)c2)C1 (stereo not given)	none (no result: TLR4 MyD88 comp)
COC(=O)C[C@H]1C=C[C@H](NC(=O)c2cccc(F)c2)[C@@H](CO)O1	none (no result: TLR4 MyD88 comp, TLR9-MyD88 inh)
C=CCOC(=O)C1=C(C)N=c2s/c(=C3\C(=O)N(CC(=O)O)c4ccccc43)c(=O)n2C1c1ccc(OC)cc1 (stereo not given)	none (no result: TLR4 MyD88 comp)
